Assay outcomes from PubChem BioAssay.
Sampled rows, rich in hits. Any-hit rate of the full collection: about 0.59%.
Rv3671c inh – inhibitors of M. tuberculosis serine protease Rv3671c; actives 0.048% (n = 320,000); P9WHR9; inhibition, % at 5.96 µM; in the data active = inhibition above about 38%;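 note: extracellular domain of Rv3671c used as enzyme; 0% = enzyme with DMSO and 100% = no enzyme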
Target sequence (P9WHR9 whole entry, looked up, the tested form may be a part): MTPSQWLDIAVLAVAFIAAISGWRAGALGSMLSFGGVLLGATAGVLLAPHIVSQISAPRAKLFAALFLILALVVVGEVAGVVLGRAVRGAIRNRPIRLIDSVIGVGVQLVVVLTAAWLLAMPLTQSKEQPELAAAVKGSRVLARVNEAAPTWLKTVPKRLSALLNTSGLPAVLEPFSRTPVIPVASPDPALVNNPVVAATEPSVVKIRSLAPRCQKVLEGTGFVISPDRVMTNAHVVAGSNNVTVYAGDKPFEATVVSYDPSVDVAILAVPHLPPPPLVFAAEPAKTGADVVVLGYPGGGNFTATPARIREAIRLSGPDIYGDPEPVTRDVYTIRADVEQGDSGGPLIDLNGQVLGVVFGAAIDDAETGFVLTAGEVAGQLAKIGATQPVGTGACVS
Mtb hypoxia rep – Mtb hypoxia fluorescent reporter inhibition; fluorescence inhibition, % (concentration not given with the values); actives 0.1% (n = 300,000); M. tuberculosis hypoxia-regulated fluorescent reporter, fluorescence; in the data active = fluorescence inhibition mostly above about 23%, no sharp cut-off; inactive = mostly below about 17%
Mtb betalactam – beta-lactam sensitization of Mtb H37Rv; AID 434955; M. tuberculosis H37Rv growth with meropenem, percent inhibition; inhibition, % at 25 µM; actives 0.27% (n = 330,000); call rule not given here;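 note: growth measured after seven days incubation then overnight dye step; 0% = bacteria only wells and 100% = bacteria with antibiotic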
DUSP3 inh – inhibitors of human VHR1 phosphatase (DUSP3). recombinant VHR phosphatase, pNPP absorbance. actives 0.52% (n = 290,000). inhibition, % at 13.3 µM; in the data active = inhibition above about 50%
UGM FP inh – inhibitors of M. tuberculosis UDP-galactopyranose mutase; P9WIQ1; purified UGM, fluorescence polarization probe displacement; inhibition, % at 10 µM; actives 0.06% (n = 320,000); AID 504406; in the data active = inhibition above about 10%, passing the limit was not always enough
* hit, by the source's call; ? = inconclusive; · = no result given.

SMILES	Rv3671c inh	Mtb hypoxia rep	Mtb betalactam	DUSP3 inh	UGM FP inh
CCOC(=S)SCC(=O)Nc1nccs1	-6	2	-1	5	-2
Cc1ccc(C(=CCN2CCCC2)c2ccccn2)cc1	·	-2	·	·	·
COc1ccc(CCn2c(=N)c(S(=O)(=O)c3ccc(C)cc3)cc3c(=O)n4ccccc4nc32)cc1	1	3	8	-14	21*
Fc1ccccc1C=Nn1cnnc1	·	4	·	·	·
CSc1ccccc1C(=O)NCCCn1ccnc1	-3	1	2	54*	0
Cc1sc2ncnc(N3CCC(C(=O)NNC(=O)c4ccccc4Cl)CC3)c2c1C	-13	3	?	53*	1
CN(C)CCCNc1ccc(-c2n[nH]c(=O)c3ccccc23)cc1[N+](=O)[O-]	8	3	6	55*	-1
O=C(Nc1ccccc1N1CCCCC1)c1ccc(Cl)cc1	5	22	95	18	0
CC(C)CCN1C(=O)c2ccc(-c3nc4ccccc4c(=O)o3)cc2C1=O	2	9	99	50*	-2
CCOC(=O)N1CCN(S(=O)(=O)c2cc(Br)cc3c2N(C(C)=O)C(C)C3)CC1 (stereo unspecified)	0	8	-1	3	-1
CCOc1ccc(C(=O)Nc2cccc3nsnc23)cc1[N+](=O)[O-]	-3	-11	-3	56*	0
COc1ccc(C(=O)Nc2ccc(NC(=O)CSc3nnc(-c4ccncc4)n3C)cc2)cc1	7	-2	-3	19	1
COc1ccccc1CCC(=O)NC1CCCN(c2ccc(C(F)(F)F)cn2)C1 (stereo unspecified)	-1	7	0	7	-2
COc1ccc(OCCn2cc(/C=N/NC(=O)c3ccncc3)c3ccccc32)cc1	3	·	98	12	0
CCS(=O)(=O)NCCc1cc2c(OC)ccc(OC)c2[nH]c1=O	-2	·	-5	53*	-1
O=C(CCc1nc2ccccc2c(=O)[nH]1)N1CCN(C/C=C/c2ccccc2)CC1	-1	4	-3	7	-2
O=C(CN1CCN(c2ccc(O)cc2)CC1)Nc1cc(S(=O)(=O)N2CCCCC2)ccc1Cl	5	3	0	56*	3
COC(=O)c1cc(OC)c(OC)cc1N=CC1=C(O)CC(C)(C)CC1=O	7	·	0	55*	1
CCOC(=O)C1=C(C)N=c2s/c(=C/c3cccc([N+](=O)[O-])c3O)c(=O)n2C1c1ccc(OC)cc1OC (stereo unspecified)	1	·	8	2	-1
O=C(c1ccc(Cl)cc1)N1CCc2ccccc21	-7	9	4	56*	-5
COc1ccccc1C(CNC(=O)CN1C(=O)NC(C)(c2ccc3ccccc3c2)C1=O)N1CCCC1 (stereo unspecified)	·	30*	·	·	·
COc1ccc(C(=O)Nc2nc(C)c3cc4c(cc3n2)OCO4)cc1	-6	38*	7	3	0
O=C(CSc1nnc(CNC(=O)c2ccc(F)cc2)o1)c1ccccc1	-12	2	-12	0	0
CCCCOc1ccccc1/C=N/NC(=O)CC#N	-10	·	42	5	4
CN(C)c1nc2sc3c(c2c(=O)n1C)CC(C)(C)OC3	6	13	-4	60*	3
SMILES	Rv3671c inh	Mtb hypoxia rep	Mtb betalactam	DUSP3 inh	UGM FP inh
COc1ccccc1NS(=O)(=O)c1cccc(NC(=O)c2cncc(Br)c2)c1	-14	-3	-2	·	4
S=c1[nH]nc(-c2ccc3ccccc3n2)n1-c1cc(Cl)cc(Cl)c1	-5	4	16	55*	1
O=C1Nc2ccccc2C1=NN=Cc1ccc(-c2ccc([N+](=O)[O-])cc2)o1	·	17	·	·	·
Fc1ccccc1NC(=S)N1CCN(Cc2ccc3c(c2)OCO3)CC1	-2	1	-2	14	-3
Cc1ccc(NC(=S)NC(C)CCc2ccccc2)cc1C (stereo unspecified)	-9	14	4	-14	-1
COc1ccccc1/C=C\C(=O)NCC(=O)N/N=C/c1ccc(O)cc1O	7	·	1	56*	4
